Structures are written as SMILES. Results filed as inconclusive are left out. Entries that show only a call come without a potency. Activity calls are given as the source filed them. The call rests on the fitted dose curve; in most records, active means well fitted cell-killing curve with a large enough effect in the repeat runs; inconclusive means weak or mixed curves, or effect the other way; inactive means flat fitted curve, though single readings scatter.

A short description of the assay: qHTS assay to identify small molecule antagonists of the estrogen receptor alpha (ER-alpha) signaling pathway using the BG1 cell line in the presence of 0.1 nM 17-beta-estradiol - cell viability counter screen (AID 1259241). Further: nearly all actives have a fitted effect of over 40% in size. As to conditions: VM7Luc4E2 (BG1) viability, CellTiter-Fluor protease, 22 h, 0.1 nM estradiol agonist added; series mostly up to 92.4 µM. An excerpt:
National Center for Advancing Translational Sciences [NCATS]
NIH Chemical Genomics Center [NCGC]
U.S. Environmental Protection Agency [EPA]
National Institutes of Environmental Health Sciences [NIEHS]
National Toxicology Program [NTP]
U.S. Food and Drug Administration [FDA]
Estrogen receptor (ER), a member of the nuclear hormone receptor plays an important role in development, metabolic homeostasis and reproduction. Two subtypes of ER, ER-alpha and ER-beta, have similar expression patterns with some uniqueness in both types. Endocrine disrupting chemicals (EDCs) and their interactions with steroid hormone receptors like ER causes disruption of normal endocrine function. Therefore, it is important to understand the effect of environmental chemicals in ER signaling pathway. For identifying ER antagonists, VM7Luc4E2 cell line was used to screen against Tox21 compound libraries.
VM7Luc4E2 cell line (provided by Denison MS, University of California) endogenously express full-length ER-alpha and is stably transfected with a plasmid containing four estrogen responsive elements (ERE) upstream of a luciferase reporter gene. The current screening for identification of ER-alpha inhibitors against Tox21 compound libraries used lower concentration (0.1 nM) of 17beta-Estradiol as a stimulator. The cytotoxicity of the Tox21 compound libraries against VM7Luc4E2 cell line was tested by measuring live-cell protease activity using CellTiter-Fluor assay in the same wells.
Tox21 Assay Protocol Summary:
VM7Luc4E2 cells were cultured in phenol red free assay medium containing 10% charcoal stripped FBS for 5 days prior to the assay. The cells were dispensed at 4,000 cells/well in 4 uL of assay medium into white wall/solid-bottom 1536-well plates (Corning Life Sciences, Corning, NY) using a Multidrop Combi (ThermoFisher Scientific, Waltham, MA) dispenser. After the assay plates were incubated at 37C and 5% CO2 for 24 hr, 23 nL of compounds dissolved in DMSO, positive controls or DMSO only was transferred to the assay plates by a Pintool station (Kalypsys, San Diego, CA). The transfer of compounds was followed by the addition of 1 uL of 0.1 nM (final concentration) agonist (17beta-Estradiol)/assay medium using a Flying Reagent Dispenser (FRD, Aurora Discovery, San Diego, CA). The plates were incubated at 37C and 5% CO2 for 22 hr. For cytotoxicity assay, 1 uL of CellTiter-Fluor reagent (Promega Corporation, Madison, WI) was added to each well using the FRD and after 30 min incubation at 37C and 5% CO2, The fluorescence intensity was measured using ViewLux plate reader (PerkinElmer, Shelton, CT).
On the technique in general: qHTS replaces the single test concentration by a dilution series.
For the molecule `Cc1ccccc1N=Nc1ccc(N=Nc2c(O)ccc3ccccc23)c(C)c1`, the Potency entry was “inactive”.

In the case of `Cc1cc(NC(=O)C(=O)O)cc(C)c1Oc1ccc(O)c2c1CCC2`, the Potency result is “inactive”.

In the case of `CCCCOc1ccc(CC(=O)NO)cc1`, the Potency result was “inactive”.

Regarding `CC(=O)SCc1ccco1`, the Potency entry is “inactive”.

`O=CNc1ccccc1`: the Potency result was “inactive”.

Consider `CC(C)CC=O`, for which the Potency result is “inactive”.

With `CC(=O)NCCCS(=O)(=O)O`, the Potency entry is “inactive”.

On to `C[C@@H](C1=C(CCN(C)C)Cc2ccccc21)c1ccccn1`, for which the Potency entry is “inactive”.

As to `CC(C(=O)O)c1ccc(-c2ccccc2)c(F)c1` (stereo not given), the Potency result was “inactive”.

For `C=CC(C)(CCC=C(C)C)OC(=O)c1ccccc1` (stereo not given), the Potency entry is “inactive”.

`CC(=O)Nc1ccc(/C=N/NC(N)=S)cc1`: the Potency entry was “inactive”.

In the case of `CC(C(=O)O)c1ccc(C(=O)c2ccccc2)s1` (stereo not given), the Potency entry was “inactive”.

For the molecule `CCCC(=O)OCC`, the Potency entry was “inactive”.

For the molecule `CCCCCCCCCC(=O)OCC`, the Potency result was “inactive”.

Regarding `CC1=CCC(C(C)C)C=C1` (stereo not given), the Potency entry was “inactive”.

As for `Cc1ccc(C)o1`, the Potency entry was “inactive”.

Consider `N[C@H]1C(O)O[C@H](CO)[C@H](O)[C@@H]1O` (stereo not given in full), for which the Potency result was “inactive”.

Take `CC[C@]12CCCN3CCc4c(n(c5ccccc45)C(=O)C1)[C@@H]32`: the Potency result is “inactive”.

For the molecule `O=C(O)Cc1sc(-c2ccccc2)nc1-c1ccc(Cl)cc1`, the Potency result is “inactive”.

On to `CCCCOCCOCCOCCOCCO`, for which the Potency result is “inactive”.

In the case of `CNS(=O)(=O)Cc1ccc2[nH]cc(CCN(C)C)c2c1`, the Potency entry was “inactive”.

Consider `CC[C@H](C)[C@@H](C(=O)O)n1sc2ccccc2c1=O`, for which the Potency entry is “inactive”.

On to `ClC(Cl)(Cl)c1ccc(C(Cl)(Cl)Cl)cc1`, for which the Potency entry is “inactive”.

For `CC(Cc1cccc(C(F)(F)F)c1)NCCOC(=O)c1ccccc1` (stereo not given), the Potency entry is “inactive”.

Turning to `Oc1ccc(Cc2ccccc2)cc1`, the Potency entry was “inactive”.

Consider `CCCCCCCC/C=C\CCCCCCCC(N)=O`, for which the Potency entry was “inactive”.

Consider `CCOC(=O)C1=C(C)NC(C)=C(C(=O)OC)C1c1cccc([N+](=O)[O-])c1` (stereo not given), for which the Potency result is “inactive”.

Consider `CC(C)c1cccc(C(C)C)c1NC(=O)NS(=O)(=O)c1cc(C(C)(C)O)co1`, for which the Potency result was “inactive”.

`C=CC(=O)OCC(C)OCC(C)OCC(C)OC(=O)C=C` (stereo not given): the Potency entry was “inactive”.

On to `CC(=O)N(O)CCCCCNC(=O)CCC(=O)N(O)CCCCCNC(=O)CCC(=O)N(O)CCCCCN`, for which the Potency entry is “inactive”.

For the molecule `CCC(=O)OC(C)(C)C1CC=C(C)CC1` (stereo not given), the Potency result is “inactive”.

Turning to `CCCC(C)C`, the Potency entry was “inactive”.

Regarding `O=C(c1ccc(O)cc1)c1ccc(O)cc1`, the Potency result is “inactive”.

In the case of `CC1CCc2cc(F)cc3c(=O)c(C(=O)O)cn1c23` (stereo not given), the Potency entry is “inactive”.

As to `NC(=S)N/N=C/c1cccnc1`, the Potency entry is “inactive”.

Consider `COCCO`, for which the Potency result is “inactive”.

`Oc1ccc(O)c2c(O)cccc12`: the Potency entry was “inactive”.

Consider `Cn1c(=O)c2c(ncn2CC(O)CO)n(C)c1=O` (stereo not given), for which the Potency result is “inactive”.

With `CCCCCCCCCC=O`, the Potency entry is “inactive”.

With `O=C(O)[C@@H]1[C@H]2C[C@H]3c4[nH]c5ccccc5c4CCN3C[C@@H]2CC[C@@H]1O`, the Potency result is “inactive”.
